This note sets out measurements from PubChem BioAssay.

The structures appear in SMILES notation. Active and inactive are the calls of the source.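 Rule for the calls, unless noted: active = inhibition at or above 50% at 10 µM; inactive = inhibition below 50%.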

A short description of assay [1]: inhibitors of TNFa-induced NFkB p65 translocation, primary screen, imaging, HUVEC, MLSMR starter and 10KST1 sets (AID 438;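 active = inhibition above 20% together with a positive visual image hit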;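 note: compound added about 3h40 before a 20 min TNFalpha stimulation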;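 for inhibition: signal is the nuclear over cytoplasmic p65 intensity ratio per well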). The settings on record: HUVEC TNFa-induced p65 nuclear translocation; cell count: measured here: nuclei count (cytotoxicity indicator), at 2.08 µM; inhibition: at 2 µM, stronger effect = higher value, 0% TNFa-plus-vehicle, 100% no-TNFa wells.
A short description of assay [2]: inhibitors of mutant huntingtin aggregation, primary screen, imaging, exon1htt(103Q)mCFP cells, high-content imaging (AID 483;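 active = visual image review flags a hit and inhibition of aggregation exceeds 20%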;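 note: compound exposure lasted 3 days before fixation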;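 for nuclei count: percent of the per-plate median nuclei count of sample wells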). The settings on record: exon1htt(103Q)mCFP cell line, aggregate imaging, at 2 µM; inhibition of aggregation: stronger effect = higher value; nuclei count: measured here: cell count, toxicity.
Assay [3] in a line: inhibitors of E-selectin induction by TNFa, primary screen, imaging, HUVEC, immunofluorescence, MLSMR starter and 10KST1 sets (AID 487;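 active = visually confirmed hit in the image check and inhibition above 20%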;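 for inhibition: signal is fraction of cell area covered by stained E-selectin grains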;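 for nuclei count: 100% = median nuclei count of all wells on the same plate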). The settings on record: HUVEC TNFalpha-induced E-selectin immunofluorescence imaging, at 2 µM; inhibition: stronger effect = higher value; nuclei count: measured here: cell number, toxicity.
The target of assay [4] is Voltage-gated potassium channel subunit beta-2 (Rattus norvegicus) (UniProt P62483). The experiment in a line: KvBeta enzyme negative modulators, primary screen, biochemical, NADPH fluorescence (AID 622;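 active = fluorescence slope higher than the sample average by over 3 SD, cut at about -0.22 in these data, passing the limit was not always enough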;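 note: slope of raw intensity against log time taken from 70 to 1610 s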). The settings on record: recombinant KvBeta, 4-cyanobenzaldehyde reduction, at 10 µM, stronger effect = higher value.
The target is the same in assay [5]. The experiment in a line: KvBeta positive modulators, primary screen, biochemical, NADPH fluorescence (AID 623;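 active = NADPH fluorescence slope more negative than the mean of all samples by about 3 SD, 99.7% confidence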;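 note: fluorescence intensity change per second fitted from 20 to 320 s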). The settings on record: Recombinant KvBeta, NADPH fluorescence decrease slope, 10 min; at 10 µM; stronger effect = lower value.
In assay [6] the target is Alpha-2C adrenergic receptor (Homo sapiens) (UniProt P18825). The experiment in a line: modulators of alpha2C/GIRK thallium flux, primary screen, cell-based, HEK293 alpha2C/GIRK1/2 (AID 624;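 active = fluorescence slope after compound addition differing from the mean of all screened samples at 99.7% confidence, in either direction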;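 note: slope of fluorescence ratio to pre-addition baseline per second over 15 to 24 s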). The settings on record: thallium flux BTC fluorescence, at 10 µM, actives lie on both sides.
Assay [7] can be described thus: inhibitors of Sendai virus-induced IRF3 signaling, primary screen, TLR/RLR signaling modifier project, cell-based, Sendai virus stimulus, luciferase, 10K MLSCN set (AID 602276).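 Note: firefly luciferase from ISG56 promoter only with Renilla not read in this screen; 0% = Sendai virus plus DMSO and 100% = medium plus DMSO without virus.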 The settings on record: HEK293 RL24 IRF3 luciferase reporter, at 10 µM, stronger effect = higher value. On the technique in general: Reporter assays use an easily measured gene product as a stand-in for the process of interest.

Assay [8] is described as follows: inhibitors of poly I:C-induced TLR3 signaling, primary screen, cell-based, poly I:C stimulus, luciferase, 10K MLSCN set (AID 602277;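 active = inhibition of the reporter signal at or above 50%; inactive = inhibition below 50%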). The settings on record: HEK293-TLR3 RL24 IRF3 luciferase reporter, at 10 µM, stronger effect = higher value.

Voltage-gated potassium channel subunit beta-2 (Rattus norvegicus), sequence (P62483 whole entry, looked up): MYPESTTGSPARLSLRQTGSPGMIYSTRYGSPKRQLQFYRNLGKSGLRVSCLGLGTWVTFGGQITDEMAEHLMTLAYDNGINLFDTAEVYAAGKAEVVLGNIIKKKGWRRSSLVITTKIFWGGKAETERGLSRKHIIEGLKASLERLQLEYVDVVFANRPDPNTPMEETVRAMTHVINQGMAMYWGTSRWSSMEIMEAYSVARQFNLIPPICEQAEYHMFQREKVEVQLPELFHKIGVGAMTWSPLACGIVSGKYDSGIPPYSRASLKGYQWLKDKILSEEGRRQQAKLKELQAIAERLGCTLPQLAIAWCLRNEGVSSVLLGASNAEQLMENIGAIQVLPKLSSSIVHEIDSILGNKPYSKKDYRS
Alpha-2C adrenergic receptor (Homo sapiens), sequence (P18825 whole entry, looked up): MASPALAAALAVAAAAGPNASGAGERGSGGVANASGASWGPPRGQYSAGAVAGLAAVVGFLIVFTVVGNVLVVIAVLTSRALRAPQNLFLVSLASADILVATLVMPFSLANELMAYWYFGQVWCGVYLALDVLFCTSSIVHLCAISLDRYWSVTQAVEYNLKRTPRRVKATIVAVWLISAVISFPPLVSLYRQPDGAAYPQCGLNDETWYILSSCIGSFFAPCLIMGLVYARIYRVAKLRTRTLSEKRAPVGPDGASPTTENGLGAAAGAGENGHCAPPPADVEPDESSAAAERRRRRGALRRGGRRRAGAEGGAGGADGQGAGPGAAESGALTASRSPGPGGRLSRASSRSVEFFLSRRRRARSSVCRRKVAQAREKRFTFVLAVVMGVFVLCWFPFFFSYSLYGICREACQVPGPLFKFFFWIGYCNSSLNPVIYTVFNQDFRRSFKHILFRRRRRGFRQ

What is called inhibition is the relative decrease from the control value, in per cent. With `COc1ccc(-c2noc(CCCC(=O)O)n2)cc1`, in assay [1], the cell count was 696. The inhibition was -7.8% (inactive) in assay [1], -54.3% (inactive) in assay [3], 35% (inactive) in assay [7] and 86.3% (active) in assay [8]. In assay [2], the inhibition of aggregation is -3.1% (inactive). Besides, the results for the nuclei count in assay [2] and in assay [3] were 125% and 107%, respectively. In addition, in assay [4], the fluorescence slope is -0.341 (inactive). In addition, the NADPH fluorescence slope in assay [5] is 1.2e-05 (inactive). The slope in assay [6] was 0.00595 (inactive).
In the case of `COc1cccc(C(=O)OCn2nnc3ccccc3c2=O)c1OC`, in assay [1], the cell count stood at 750. Further, the inhibition is -25% (inactive) in assay [1], -17.8% (inactive) in assay [3], 11.8% (inactive) in assay [7] and 28.8% (inactive) in assay [8]. In assay [2], the inhibition of aggregation is 21% (inactive). The nuclei count in assay [2] came to 99.5%; in assay [3], 103%. In addition, the fluorescence slope in assay [4] was -0.441 (inactive). For the same compound, the NADPH fluorescence slope in assay [5] was -2.9e-05 (inactive). Moreover, the slope in assay [6] is 0.00547 (inactive).
`CCC(=O)Nc1c2c(nn1-c1ccccc1C)CSC2`: in assay [1], the cell count was 592. Also, the inhibition in assay [1] was 8.9% (inactive); in assay [3] it was 31.2% (inactive); in assay [7], 14.2% (inactive); in assay [8], 21.4% (inactive). Further, the inhibition of aggregation in assay [2] is -2.1% (inactive). The figures for the nuclei count in assay [2] and in assay [3] were 114% and 99.7%, respectively. In addition, the fluorescence slope in assay [4] was -0.614 (inactive). The NADPH fluorescence slope in assay [5] is -1.7e-05 (inactive). Besides, the slope in assay [6] is 0.00682 (inactive).
On to `COc1ccc(S(=O)(=O)N2CCN(Cc3ccc(Cl)cc3)CC2)cc1`, for which the cell count in assay [1] amounted to 554. Also, the inhibition is -5.4% (inactive) in assay [1], -97.9% (inactive) in assay [3], 0.485% (inactive) in assay [7] and -1.64% (inactive) in assay [8]. The inhibition of aggregation in assay [2] was 24.4% (inactive). Further, the nuclei count in assay [2] came out at 61.1%; in assay [3], 148%. Besides, the fluorescence slope in assay [4] was -0.458 (inactive). Also, the NADPH fluorescence slope in assay [5] was -9.2e-06 (inactive). For the same compound, the slope in assay [6] is 0.00502 (inactive).
Take `CCOC(=O)c1ccccc1NC(=O)c1ccc(NS(C)(=O)=O)cc1`: the cell count in assay [1] is 485. For the same compound, the inhibition in assay [1] is -2.2% (inactive); in assay [3], 26.8% (inactive); in assay [7], 6.8% (inactive); in assay [8] it was 11.4% (inactive). Also, the inhibition of aggregation in assay [2] was 10.4% (inactive). Moreover, the nuclei count in assay [2] amounted to 90.2%; in assay [3] it was 86%. The fluorescence slope in assay [4] is -0.473 (inactive). Besides, the NADPH fluorescence slope in assay [5] is -6e-06 (inactive). The slope in assay [6] is 0.00606 (inactive).
On to `CCN(CCO)C(=O)CC(c1ccccc1)c1cc(Br)ccc1O` (stereo not drawn), for which the cell count in assay [1] is 357. Further, the inhibition in assay [1] was 15% (inactive); in assay [3], -31.9% (inactive); in assay [7] it was 13.1% (inactive); in assay [8] it was 20.3% (inactive). In addition, the inhibition of aggregation in assay [2] is -0.8% (inactive). Moreover, the nuclei count in assay [2] and in assay [3] was 102% each time. Moreover, in assay [4], the fluorescence slope is -0.331 (inactive). The NADPH fluorescence slope in assay [5] was -6.1e-05 (inactive). In assay [6], the slope is 0.00761 (inactive).
As to `Cc1nnc(SCC(=O)N2CCC(C(=O)Nc3nccs3)CC2)n1Cc1ccccc1`, the cell count in assay [1] came to 405. Besides, the inhibition is 6.1% (inactive) in assay [1], 10.2% (inactive) in assay [3], 18.3% (inactive) in assay [7] and 17% (inactive) in assay [8]. Also, the inhibition of aggregation in assay [2] is 8.5% (inactive). Moreover, the figures for the nuclei count in assay [2] and in assay [3] were 104% and 100%, respectively. For the same compound, the fluorescence slope in assay [4] is -0.604 (inactive). Also, in assay [5], the NADPH fluorescence slope is -4.4e-05 (inactive). Moreover, in assay [6], the slope was 0.00447 (inactive).
Consider `Cn1c(=O)[nH]c(=O)c2c1nc(Br)n2Cc1ccccc1F`, for which the cell count in assay [1] was 668. In addition, the inhibition in assay [1] was 8.8% (inactive); in assay [3], 4.9% (inactive); in assay [7], 9.21% (inactive); in assay [8], 12.8% (inactive). The inhibition of aggregation in assay [2] is 19.4% (inactive). The nuclei count is 68.3% in assay [2] and 106% in assay [3]. In addition, the fluorescence slope in assay [4] was -0.467 (inactive). For the same compound, the NADPH fluorescence slope in assay [5] was -3.7e-05 (inactive). For the same compound, the slope in assay [6] was 0.00509 (inactive).
